Reference: the supplement of paper PMC12669032

Columns and labels:
Assay in all cases: growth AUC relative to DMSO control (median of replicates) (fraction); higher = more growth (less inhibition), active = hit call of the paper
Conditions in all cases: 20 µM; 24 h;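 active = AUC reduced over 20% with Padj below 0.05 in at least 2 of 3 replicates; inactive = otherwise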
Akkermansia muciniphila = tested on: Akkermansia muciniphila
How it was run: (§1)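 Three biological replicates, each grown on a separate day, were combined as a median for every value. In each, a gut bacterial monoculture in mGAM started at OD600 0.05 and grew anaerobically at 37 °C with 20 µM compound (1% DMSO), with OD600 read hourly over 24 h. Area under the growth curve was normalised against the plate median of solvent-only wells, or against row and column medians on the industrial chemical plate, after the minimum OD was set to 0.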

Bacteroides caccae = tested on: Bacteroides caccae
How it was run: as §1

Bacteroides clarus = tested on: Bacteroides clarus
How it was run: as §1

Bacteroides dorei = tested on: Bacteroides dorei
How it was run: as §1

Bacteroides stercoris = tested on: Bacteroides stercoris
How it was run: as §1

[1] = tested on: Bacteroides thetaiotaomicron
How it was run: as §1

Bacteroides uniformis = tested on: Bacteroides uniformis
How it was run: as §1

[2] = tested on: Bifidobacterium longum subsp. longum
How it was run: as §1

Clostridium difficile = tested on: Clostridium difficile
How it was run: as §1

Collinsella aerofaciens = tested on: Collinsella aerofaciens
How it was run: as §1

Coprococcus comes = tested on: Coprococcus comes
How it was run: as §1

Escherichia coli ED1a = tested on: Escherichia coli ED1a
How it was run: as §1

Escherichia coli IAI1 = tested on: Escherichia coli IAI1
How it was run: as §1

Eubacterium rectale = tested on: Eubacterium rectale
How it was run: as §1

[3] = tested on: Fusobacterium nucleatum subsp. animalis
How it was run: as §1

Lactobacillus gasseri = tested on: Lactobacillus gasseri
How it was run: as §1

Lactobacillus paracasei = tested on: Lactobacillus paracasei
How it was run: as §1

Odoribacter splanchnicus = tested on: Odoribacter splanchnicus
How it was run: as §1

[4] = tested on: Parabacteroides distasonis
How it was run: as §1

Parabacteroides merdae = tested on: Parabacteroides merdae
How it was run: as §1

Measured: growth AUC

COc1nc(C)nc(NC(=O)NS(=O)(=O)c2ccccc2CCC(F)(F)F)n1
inactive: Akkermansia muciniphila 0.874 | Bacteroides caccae 0.985 | Bacteroides clarus 1.01 | Bacteroides dorei 0.992 | Bacteroides stercoris 0.978 | [1] 0.948 | Bacteroides uniformis 0.978 | [2] 0.966 | Clostridium difficile 0.992 | Collinsella aerofaciens 0.966 | Coprococcus comes 0.967 | Escherichia coli ED1a 0.997 | Escherichia coli IAI1 0.976 | Eubacterium rectale 0.954 | [3] 0.992 | Lactobacillus gasseri 1.06 | Lactobacillus paracasei 1 | Odoribacter splanchnicus 0.962 | [4] 1.01 | Parabacteroides merdae 1

CCOP(=O)(OCC)OP(=O)(OCC)OCC
inactive: Akkermansia muciniphila 1.07 | Bacteroides caccae 0.988 | Bacteroides clarus 1 | Bacteroides dorei 0.956 | Bacteroides stercoris 0.932 | [1] 1.03 | Bacteroides uniformis 0.992 | [2] 1.02 | Clostridium difficile 1.03 | Collinsella aerofaciens 0.966 | Coprococcus comes 0.976 | Escherichia coli ED1a 0.982 | Escherichia coli IAI1 1.02 | Eubacterium rectale 1.19 | [3] 1.02 | Lactobacillus gasseri 0.954 | Lactobacillus paracasei 0.961 | Odoribacter splanchnicus 0.986 | [4] 0.946 | Parabacteroides merdae 0.919

COc1nn(CSP(=S)(OC)OC)c(=O)s1
inactive: Akkermansia muciniphila 1.01 | Bacteroides caccae 1.01 | Bacteroides clarus 1.02 | Bacteroides dorei 0.992 | Bacteroides stercoris 1.04 | [1] 1.04 | Bacteroides uniformis 1.02 | [2] 1.02 | Clostridium difficile 0.996 | Collinsella aerofaciens 1.03 | Coprococcus comes 1.06 | Escherichia coli ED1a 1 | Escherichia coli IAI1 1 | Eubacterium rectale 1.08 | [3] 1.01 | Lactobacillus gasseri 0.987 | Lactobacillus paracasei 1.01 | Odoribacter splanchnicus 1.08 | [4] 1 | Parabacteroides merdae 1.04

Cc1ccc(N=CN(C)C=Nc2ccc(C)cc2C)c(C)c1
inactive: Akkermansia muciniphila 1.13 | Bacteroides caccae 1.01 | Bacteroides clarus 1.06 | Bacteroides dorei 0.983 | Bacteroides stercoris 1.05 | [1] 1.01 | Bacteroides uniformis 1.02 | [2] 1.03 | Clostridium difficile 1.04 | Collinsella aerofaciens 1.01 | Coprococcus comes 1.04 | Escherichia coli ED1a 1.01 | Escherichia coli IAI1 1.01 | Eubacterium rectale 1.06 | [3] 1.09 | Lactobacillus gasseri 0.967 | Lactobacillus paracasei 1.06 | Odoribacter splanchnicus 1.02 | [4] 0.988 | Parabacteroides merdae 1.01

CCOP(=S)(OCC)Oc1ccc([N+](=O)[O-])cc1
inactive: Akkermansia muciniphila 1.09 | Bacteroides caccae 0.963 | Bacteroides clarus 1 | Bacteroides dorei 1.02 | Bacteroides stercoris 1.05 | [1] 0.972 | Bacteroides uniformis 0.959 | [2] 1.03 | Clostridium difficile 1 | Collinsella aerofaciens 1.03 | Coprococcus comes 0.997 | Escherichia coli ED1a 1 | Escherichia coli IAI1 0.979 | Eubacterium rectale 1.09 | [3] 1.11 | Lactobacillus gasseri 0.98 | Lactobacillus paracasei 1.04 | Odoribacter splanchnicus 1.02 | [4] 0.964 | Parabacteroides merdae 0.994

Oc1ccc(Cl)cc1Cc1cc(Cl)ccc1O
active: Akkermansia muciniphila 0.202 | Bacteroides caccae 0.416 | Bacteroides clarus 0.154 | Bacteroides stercoris 0.00782 | [1] 0.359 | Bacteroides uniformis 0.163 | [2] 0.598 | Clostridium difficile 0.633 | Escherichia coli ED1a 0.793 | Escherichia coli IAI1 0.684 | Eubacterium rectale 0.497 | Lactobacillus gasseri 0.115 | Lactobacillus paracasei 0.47 | Odoribacter splanchnicus 0.0459 | [4] 0.0176 | Parabacteroides merdae 0.0937
inactive: Bacteroides dorei 0.765 | Collinsella aerofaciens 0.878 | Coprococcus comes 0.965 | [3] 0.845

COc1cc(OC)nc(NC(=O)[N-]S(=O)(=O)c2ncccc2OCC(F)(F)F)n1.[Na+]
active: [1] 0.77
inactive: Akkermansia muciniphila 1.07 | Bacteroides caccae 0.973 | Bacteroides clarus 0.982 | Bacteroides dorei 0.995 | Bacteroides stercoris 0.888 | Bacteroides uniformis 1.02 | [2] 1.07 | Clostridium difficile 1 | Collinsella aerofaciens 1 | Coprococcus comes 0.957 | Escherichia coli ED1a 0.993 | Escherichia coli IAI1 0.982 | Eubacterium rectale 1.04 | [3] 1.08 | Lactobacillus gasseri 0.9 | Lactobacillus paracasei 1.04 | Odoribacter splanchnicus 0.932 | [4] 1.03 | Parabacteroides merdae 0.974
